PubChem BioAssay AID1159580 (chemical genetic matrix, 2015)
Screen size: about 5,500 compounds; about 2,000 (36%) were called active. Inconclusive results (about 18%) are left out. Rule as the data show it: active = normalized growth mostly below about 0.91 (no sharp cut-off); inconclusive = no clear call, values can overlap the other calls; inactive = mostly above about 0.92. Some of the results follow.

Assay: chemical genetic growth profiling, strain panel (AID 1159580);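 also: tested at 20 µM; growth read once vehicle control cultures reached saturation at 30 °C; 1 = growth at the plate median or of vehicle wells; lower values mean less growth of the strain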
Conditions: growth OD

Measured: normalized growth

CC(C)(Sc1cc(C(C)(C)C)c(O)c(C(C)(C)C)c1)Sc1cc(C(C)(C)C)c(O)c(C(C)(C)C)c1
inactive: S. cerevisiae deletion strains, locus YJR075W, strain HOC1, active compounds read low 1.01 | S. cerevisiae deletion strains, locus YKL068W, active compounds read low 1.01 | S. cerevisiae deletion strains, locus YKL085W, strain MDH1 (second series), active compounds read low 1.05 | S. cerevisiae deletion strains, locus YKL085W, strain MDH1, active compounds read low 1.05 | S. cerevisiae deletion strains, locus YKL160W, strain elf1, active compounds read low 0.99 | S. cerevisiae deletion strains, locus YKL190W, strain CNB1, active compounds read low 1.01 | S. cerevisiae deletion strains, locus YKR001C, strain vps1, active compounds read low 1.02 | S. cerevisiae deletion strains, locus YKR026C, strain gcn3, active compounds read low 0.987 | S. cerevisiae deletion strains, locus YKR091W, strain srl3, active compounds read low 1.02 | S. cerevisiae deletion strains, locus YLL001W, strain dnm1, active compounds read low 0.996 | S. cerevisiae deletion strains, locus YLL026W, active compounds read low 1 | S. cerevisiae deletion strains, locus YLL041C, strain sdh2, active compounds read low 1.01 | S. cerevisiae deletion strains, locus YLR027C, strain aat2, active compounds read low 0.994 | S. cerevisiae deletion strains, locus YLR039C, strain RIC1, active compounds read low 1.02 | S. cerevisiae deletion strains, locus YLR058C, strain SHM2, active compounds read low 1.01 | S. cerevisiae deletion strains, locus YLR102C, strain apc9, active compounds read low 1.03 | S. cerevisiae deletion strains, locus YLR113W, strain HOG1, active compounds read low 1.01 | S. cerevisiae deletion strains, locus YLR221C, strain rsa3, active compounds read low 1.01 | S. cerevisiae deletion strains, locus YLR258W, strain gsy2, active compounds read low 1.01 | S. cerevisiae deletion strains, locus YLR262C, strain YPT6 (second series), active compounds read low 1 | S. cerevisiae deletion strains, locus YLR262C, strain YPT6, active compounds read low 1.01 | S. cerevisiae deletion strains, locus YLR268W, strain sec22, active compounds read low 1.09 | S. cerevisiae deletion strains, locus YLR320W, strain mms22, active compounds read low 1 | S. cerevisiae deletion strains, locus YLR330W, strain CHS5, active compounds read low 1.01 | S. cerevisiae deletion strains, locus YLR342W, strain FKS1 (second series), active compounds read low 0.992 | S. cerevisiae deletion strains, locus YLR342W, strain FKS1, active compounds read low 1 | S. cerevisiae deletion strains, locus YLR357W, strain rsc2, active compounds read low 0.997 | S. cerevisiae deletion strains, locus YLR370C, strain arc18, active compounds read low 1.01 | S. cerevisiae deletion strains, locus YLR371W, strain rom2, active compounds read low 1.01 | S. cerevisiae deletion strains, locus YLR384C, strain iki3, active compounds read low 0.99 | S. cerevisiae deletion strains, locus YLR418C, strain cdc73, active compounds read low 1.07 | S. cerevisiae deletion strains, locus YML016C, strain PPZ1, active compounds read low 0.999 | S. cerevisiae deletion strains, locus YML032C, strain rad52, active compounds read low 1.03 | S. cerevisiae deletion strains, locus YML120C, strain ndi1, active compounds read low 1 | S. cerevisiae deletion strains, locus YML124C, strain tub3, active compounds read low 1.02 | S. cerevisiae deletion strains, locus YMR058W, strain fet3, active compounds read low 1.02 | S. cerevisiae deletion strains, locus YMR078C, strain ctf18, active compounds read low 1.03 | S. cerevisiae deletion strains, locus YMR125W, strain sto1, active compounds read low 1 | S. cerevisiae deletion strains, locus YMR129W, active compounds read low 1.01 | S. cerevisiae deletion strains, locus YMR205C, strain PFK2, active compounds read low 1.01 | S. cerevisiae deletion strains, locus YMR223W, strain ubp8, active compounds read low 1.02 | S. cerevisiae deletion strains, locus YMR231W, strain pep5, active compounds read low 1 | S. cerevisiae deletion strains, locus YMR263W, strain SAP30, active compounds read low 1.03 | S. cerevisiae deletion strains, locus YMR307W, strain GAS1, active compounds read low 1.01 | S. cerevisiae deletion strains, locus YNL067W, strain RPL9B, active compounds read low 1.03 | S. cerevisiae deletion strains, locus YNL071W, strain lat1, active compounds read low 1.02 | S. cerevisiae deletion strains, locus YNL128W, strain TEP1, active compounds read low 1.03 | S. cerevisiae deletion strains, locus YNL153C, strain GIM3, active compounds read low 1.03 | S. cerevisiae deletion strains, locus YNL183C, strain NPR1, active compounds read low 0.899 | S. cerevisiae deletion strains, locus YNL209W, strain ssb2, active compounds read low 0.989 | S. cerevisiae deletion strains, locus YNL233W, strain BNI4, active compounds read low 1.02 | S. cerevisiae deletion strains, locus YNL248C, strain rpa49, active compounds read low 1.06 | S. cerevisiae deletion strains, locus YNL250W, strain rad50, active compounds read low 1.02 | S. cerevisiae deletion strains, locus YNL271C, strain bni1, active compounds read low 1.03 | S. cerevisiae deletion strains, locus YNL298W, strain CLA4, active compounds read low 1.02 | S. cerevisiae deletion strains, locus YNL307C, strain MCK1, active compounds read low 1.03 | S. cerevisiae deletion strains, locus YNL322C, strain KRE1 (second series), active compounds read low 1.01 | S. cerevisiae deletion strains, locus YNL322C, strain KRE1, active compounds read low 1.01 | S. cerevisiae deletion strains, locus YNR049C, strain mso1, active compounds read low 1 | S. cerevisiae deletion strains, locus YNR052C, strain pop2, active compounds read low 1.02 | S. cerevisiae deletion strains, locus YOL006C, strain TOP1, active compounds read low 1.11 | S. cerevisiae deletion strains, locus YOL012C, strain htz1 1.15 | S. cerevisiae deletion strains, locus YOL147C, strain pex11, active compounds read low 1.02 | S. cerevisiae deletion strains, locus YOR001W, strain rrp6, active compounds read low 1.02 | S. cerevisiae deletion strains, locus YOR061W, strain CKA2, active compounds read low 1.01 | S. cerevisiae deletion strains, locus YOR069W, strain VPS5, active compounds read low 0.987 | S. cerevisiae deletion strains, locus YOR070C, strain gyp1, active compounds read low 1 | S. cerevisiae deletion strains, locus YOR080W, strain dia2, active compounds read low 0.996 | S. cerevisiae deletion strains, locus YOR083W, strain WHI5, active compounds read low 0.998 | S. cerevisiae deletion strains, locus YOR106W, strain vam3, active compounds read low 0.98 | S. cerevisiae deletion strains, locus YOR136W, strain idh2, active compounds read low 1.03 | S. cerevisiae deletion strains, locus YOR144C, strain elg1, active compounds read low 1.01 | S. cerevisiae deletion strains, locus YOR184W, strain ser1, active compounds read low 1.03 | S. cerevisiae deletion strains, locus YOR231W, strain MKK1, active compounds read low 0.996 | S. cerevisiae deletion strains, locus YOR265W, strain rbl2, active compounds read low 0.997 | S. cerevisiae deletion strains, locus YOR270C, strain vph1, active compounds read low 1.05 | S. cerevisiae deletion strains, locus YOR290C, strain snf2, active compounds read low 1.01 | S. cerevisiae deletion strains, locus YOR316C, strain cot1, active compounds read low 1.03 | S. cerevisiae deletion strains, locus YPL051W, strain arl3, active compounds read low 0.988 | S. cerevisiae deletion strains, locus YPL055C, strain LGE1, active compounds read low 1.03 | S. cerevisiae deletion strains, locus YPL078C, strain atp4, active compounds read low 1.01 | S. cerevisiae deletion strains, locus YPL106C, strain sse1, active compounds read low 1.01 | S. cerevisiae deletion strains, locus YPL240C, strain hsp82, active compounds read low 1.03 | S. cerevisiae deletion strains, locus YPL241C, strain CIN2, active compounds read low 1.01 | S. cerevisiae deletion strains, locus YPL256C, strain CLN2, active compounds read low 1.03 | S. cerevisiae deletion strains, locus YPR119W, strain clb2, active compounds read low 1.01 | S. cerevisiae deletion strains, locus YPR141C, strain kar3, active compounds read low 1.02 | S. cerevisiae deletion strains, locus YPR163C, strain tif3, active compounds read low 1.02 | S. cerevisiae deletion strains, locus YPR167C, strain met16, active compounds read low 1.02 | S. cerevisiae deletion strains, strain wtn01, active compounds read low 1.02 | S. cerevisiae strains, strain wild type, active compounds read low 1.02
